Data published in the supplement of paper PMC12494721.
Where a name gives a salt, the structure may show the parent alone.

Legend:
Details in all cases: incubation time: 27 h, anaerobic, 37 °C;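 for the amine columns active = adjusted P below 0.05 in both replicates with a change the same way and a mean fold change under 0.8 or over 1.25; inactive = the rest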
[1] = test system: Clostridium sporogenes DSM 1664; assay: growth (OD595) fold change vs plate DMSO controls (fold change (ratio)); higher = more growth
Procedure, shortened: (§1)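 Growth is the fold change relative to the median of plate DMSO controls. Readings came from anaerobic mGAM cultures in 96-well plates grown for 27 h at 37 °C and read at 595 nm. They were blank-subtracted, corrected for compound background with 20 µM compound solutions in water, and converted to OD with a calibration factor of 5. Values are means of 2 biological replicates, and fold changes above 1.5 were set to NA.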

Escherichia coli IAI1 [2] = assay: as above
Procedure, shortened: as §1

[3] = test system: Klebsiella aerogenes DSM 30053; assay: as above
Procedure, shortened: as §1

[4] = test system: Ruminococcus gnavus DSM 108212; assay: as above
Procedure, shortened: as §1

[5] = test system: Klebsiella aerogenes DSM 30053; assay: fold change of Histamine concentration vs plate DMSO controls (fold change (ratio)); higher = more amine produced, active = hit call of the paper (significant change in both replicates, either direction)
Procedure, shortened: (§2)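 Amine values are fold changes relative to DMSO-only wells on the same plate. They derive from 27 h, 37 °C anaerobic mGAM cultures of four gut bacterial strains in 80 µL wells, dosed at 20 µM final, or 50 µM final for sweeteners. Extraction of the whole culture, LC–triple-quadrupole MS in dynamic MRM mode, external calibration curves and within-batch drift correction were used, with 2 biological replicates averaged.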

[6] = test system: Clostridium sporogenes DSM 1664; assay: fold change of Tryptamine concentration vs plate DMSO controls (fold change (ratio)); higher = more amine produced, active = hit call of the paper (significant change in both replicates, either direction)
Procedure, shortened: as §2

[7] = test system: Ruminococcus gnavus DSM 108212; assay: as above
Procedure, shortened: as §2

Escherichia coli IAI1 [8] = assay: fold change of Putrescine concentration vs plate DMSO controls (fold change (ratio)); higher = more amine produced, active = hit call of the paper (significant change in both replicates, either direction)
Procedure, shortened: as §2

[9] = test system: Klebsiella aerogenes DSM 30053; assay: as above
Procedure, shortened: as §2

Escherichia coli IAI1 [10] = assay: fold change of Cadaverine concentration vs plate DMSO controls (fold change (ratio)); higher = more amine produced, active = hit call of the paper (significant change in both replicates, either direction)
Procedure, shortened: as §2

[11] = test system: Klebsiella aerogenes DSM 30053; assay: as above
Procedure, shortened: as §2

[12] = test system: Ruminococcus gnavus DSM 108212; assay: fold change of 2-Phenylethylamine concentration vs plate DMSO controls (fold change (ratio)); higher = more amine produced, active = hit call of the paper (significant change in both replicates, either direction)
Procedure, shortened: as §2

Row | SMILES | growth [1] | growth (Escherichia coli IAI1 [2]) | growth [3] | growth [4] | fold change of Histamine concentration [5] | fold change of Tryptamine concentration [6] | fold change of Tryptamine concentration [7] | fold change of Putrescine concentration (Escherichia coli IAI1 [8]) | fold change of Putrescine concentration [9] | fold change of Cadaverine concentration (Escherichia coli IAI1 [10]) | fold change of Cadaverine concentration [11] | fold change of 2-Phenylethylamine concentration [12]
1 | OCCN(CCO)c1nc(N2CCCCC2)c2nc(N(CCO)CCO)nc(N3CCCCC3)c2n1 [Dipyridamole] (20 µM) | 0.986 | 1.03 | 0.521 | 0.969 | 0.47 (inactive) | 0.971 (inactive) | 1 (inactive) | 1.03 (inactive) | 0.51 (inactive) | 1 (inactive) | 0.5 (inactive) | 0.994 (inactive)
2 | C=CCOC(Cn1ccnc1)c1ccc(Cl)cc1Cl (stereo unspecified) [Enilconazole] (20 µM) | 1.05 | 0.989 | 0.991 | 0.919 | 0.966 (inactive) | 1.19 (inactive) | 1.15 (inactive) | 0.862 (inactive) | 1.01 (inactive) | 0.939 (inactive) | 1.13 (inactive) | 1.56 (active)
3 | Cc1nn(C)c(Oc2ccccc2)c1/C=N/OCc1ccc(C(=O)OC(C)(C)C)cc1 (20 µM) | 1.15 | 1.03 | 1.02 | 0.998 | 0.993 (inactive) | 0.918 (inactive) | 1.04 (inactive) | 1.02 (inactive) | 1.06 (inactive) | 0.987 (inactive) | 1.03 (inactive) | 0.974 (inactive)
4 | CCN(CC)C(=S)SSC(=S)N(CC)CC [Disulfiram] (20 µM) | 1.03 | 0.988 | 0.991 | 1.38 | 1.06 (inactive) | 0.992 (inactive) | 1 (inactive) | 1.09 (inactive) | 1.03 (inactive) | 0.969 (inactive) | 1 (inactive) | 0.955 (inactive)
5 | N#CC(c1ccc(Cl)cc1)c1c(Cl)cc(-n2ncc(=O)[nH]c2=O)cc1Cl (stereo unspecified) [Diclazuril] (20 µM) | 0.806 | 0.993 | 1.08 | 0.961 | 0.913 (inactive) | 0.791 (inactive) | 0.778 (active) | 0.911 (inactive) | 0.967 (inactive) | 0.99 (inactive) | 1.03 (inactive) | 0.81 (inactive)
6 | CCCOc1ccc2[nH]c(NC(=O)OC)nc2c1 [Oxibendazol] (20 µM) | 0.862 | 0.999 | 0.972 | 0.869 | 1.04 (inactive) | 0.982 (inactive) | 1 (inactive) | 1 (inactive) | 1.02 (inactive) | 1 (inactive) | 0.987 (inactive) | 0.996 (inactive)
7 | O=C(O)CCNC(=O)c1ccc(/N=N/c2ccc(O)c(C(=O)O)c2)cc1 [Balsalazide disodium salt] (20 µM) | 1 | 1 | 1.02 | 0.934 | 0.892 (inactive) | 0.993 (inactive) | 1.21 (inactive) | 0.893 (inactive) | 1.01 (inactive) | 0.963 (inactive) | 1.11 (inactive) | 1.51 (active)
8 | OC[C@@H](O)[C@H](O)[C@@H](O)CO [Xylitol] (50 µM) | 1 | 1.05 | 1.11 | 1.12 | 1.08 (inactive) | 1.06 (inactive) | 1.06 (inactive) | 1.03 (inactive) | 1.19 (inactive) | 0.916 (inactive) | 1.02 (inactive) | 1.08 (inactive)
9 | CC(C)Cc1ccc(CC(=O)O)cc1 [Ibufenac] (20 µM) | 1.08 | 1.1 | 1.06 | 1.24 | 0.908 (inactive) | 1.04 (inactive) | 1 (inactive) | 1.06 (inactive) | 1.01 (inactive) | 0.994 (inactive) | 1.01 (inactive) | 0.976 (inactive)
10 | C[C@]12CCC3=C4CCC(=O)C=C4CC[C@H]3[C@@H]1CC[C@@]2(O)CC#N [Dienogest] (20 µM) | 0.815 | 0.536 | 0.616 | 0.67 | 0.945 (inactive) | 1.01 (inactive) | 1.04 (inactive) | 0.979 (inactive) | 1 (inactive) | 0.993 (inactive) | 1 (inactive) | 1.02 (inactive)
11 | CO/N=C(\C(=O)N[C@@H]1C(=O)N2C(C(=O)OCOC(=O)C(C)(C)C)=C(/C=C\c3scnc3C)CS[C@H]12)c1csc(N)n1 [Cefditoren Pivoxil] (20 µM) | 0.809 | 1.11 | 1.03 | 0.996 | 0.988 (inactive) | 0.951 (inactive) | 1 (inactive) | 0.864 (inactive) | 1.12 (inactive) | 1.18 (inactive) | 1.05 (inactive) | 1.01 (inactive)
12 | Cc1cn([C@H]2C[C@H](N=[N+]=[N-])[C@@H](CO)O2)c(=O)[nH]c1=O [Zidovudine] (20 µM) | 0.921 | 0.825 | 0.946 | 1.45 | 1.12 (inactive) | 1.04 (inactive) | 1.02 (inactive) | 0.549 (inactive) | 1.07 (inactive) | 1.79 (inactive) | 0.981 (inactive) | 1.11 (inactive)
13 | CCOC(=O)C1=C(C)NC(C)=C(C(=O)OCC)C1c1ccccc1/C=C/C(=O)OC(C)(C)C [Lacidipine] (20 µM) | 1.03 | 0.928 | 0.929 | 1.12 | 1.13 (inactive) | 0.849 (inactive) | 0.944 (inactive) | 0.962 (inactive) | 1.03 (inactive) | 1.01 (inactive) | 0.979 (inactive) | 0.955 (inactive)
